{
  "source": "PubChem BioAssay AID1851",
  "about": "(National Center for Advancing Translational Sciences (NCATS), 2009)",
  "note": "In all, about 16,000 compounds went through this assay and about 4,000 (25%) were called active. Roughly 26% stayed inconclusive and do not appear here. Calls come from the whole dose curve; as a rule, active = well fitted curve in the direction sought with a large enough effect; inconclusive = small, poorly fitted or top-dose-only effect, or effect the other way; inactive = no such curve, though single readings can be large or run the other way. Not all results are given here. % is set by controls: 0 for no effect and ±100 for the full control effect.",
  "data": [
    {"molecular_target": "Cytochrome P450 2C9 (Homo sapiens) (UniProt P11712)", "sequence (P11712 whole entry, looked up)": "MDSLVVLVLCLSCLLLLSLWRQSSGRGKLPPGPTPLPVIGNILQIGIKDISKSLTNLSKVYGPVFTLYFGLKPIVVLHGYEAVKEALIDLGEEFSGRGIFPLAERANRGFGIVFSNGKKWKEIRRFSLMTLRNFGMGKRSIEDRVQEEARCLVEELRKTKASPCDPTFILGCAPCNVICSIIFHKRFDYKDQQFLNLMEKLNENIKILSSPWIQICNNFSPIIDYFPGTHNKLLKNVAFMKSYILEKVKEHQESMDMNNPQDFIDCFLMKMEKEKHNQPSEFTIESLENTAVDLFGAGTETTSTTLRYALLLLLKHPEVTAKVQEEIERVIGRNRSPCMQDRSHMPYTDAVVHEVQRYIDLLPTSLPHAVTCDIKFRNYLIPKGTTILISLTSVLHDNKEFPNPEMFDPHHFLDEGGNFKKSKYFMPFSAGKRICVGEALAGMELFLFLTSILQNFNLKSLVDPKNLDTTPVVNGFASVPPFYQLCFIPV", "assay": "Cytochrome panel assay with activity outcomes", "settings": "recombinant CYP, pro-luciferin dealkylation, luminescence, p450-cyp2c9; series mostly up to 57.1 µM", "values": [
      {"compound": "NNC(=O)CNc1cccc(Br)c1", "activity, negative = inhibition": "1.94% [at 11.4 µM] (inactive)"},
      {"compound": "O=C(COC(=O)c1cccc(S(=O)(=O)N2CCN(c3ccccc3)CC2)c1)NCc1ccco1", "AC50": "2.24 µM (active)"},
      {"compound": "CCOC(=O)c1cnc(SCCc2ccccc2)nc1N", "AC50": "11.2 µM (active)"},
      {"compound": "CCCCn1c(SCc2c(C)noc2C)nc2cc(S(N)(=O)=O)ccc21", "AC50": "10 µM (active)"},
      {"compound": "COc1ccc(C(=O)N2CCC3(CC2)CN(C(=O)Nc2cccc(C#N)c2)C3)cc1", "AC50": "inactive"},
      {"compound": "O=c1c2ccc([N+](=O)[O-])c3cccc(c32)c2nc3ccccc3n12", "AC50": "inactive"},
      {"compound": "COC(=O)C1=C(C)N=C2SC(C)C(=O)N2C1/C=C/c1ccccc1", "note": "(configuration not stated)", "AC50": "4.47 µM (active)"},
      {"compound": "N[C@@](CCc1ccccc1)(C(=O)O)c1ccccc1", "activity, negative = inhibition": "-3.36% [at 11.4 µM] (inactive)"},
      {"compound": "CC(C)Oc1ccc(C(=O)Nc2ccc(NC(=O)c3ccco3)c(Cl)c2)cc1", "AC50": "14.1 µM (active)"},
      {"compound": "O=S(=O)(/N=C(/Nc1ccccn1)c1ccccc1)c1ccccc1", "AC50": "inactive"},
      {"compound": "CCC1(c2ccccc2)C(=O)NCNC1=O", "AC50": "inactive"},
      {"compound": "OC[C@@H]1O[C@@H](n2cnc3c(NC4CCCC4)ncnc32)[C@@H](O)[C@H]1O", "AC50": "inactive"},
      {"compound": "CC(C)C(O)(C(C)C)C(C)C", "activity, negative = inhibition": "-0.763% [at 11.4 µM] (inactive)"},
      {"compound": "Fc1cccc(/C=N\\N=C/c2cccc(F)c2)c1", "AC50": "inactive"},
      {"compound": "CC(=O)N[C@H](c1ccccc1)[C@@]1(C)C[C@@H]1[C@@H](C)C(=O)Nc1ccc2ccccc2c1", "AC50": "10 µM (active)"},
      {"compound": "Cc1cc(NC(=O)CSc2n[nH]c(-c3cccs3)n2)no1", "AC50": "12.6 µM (active)"},
      {"compound": "Cc1nc(N=Nc2cc(S(=O)(=O)O)ccc2S(=O)(=O)O)c(COP(=O)(O)O)c(C=O)c1O", "AC50": "inactive"},
      {"compound": "CN(C)CCOC(=O)c1ccc(N)cc1", "activity, negative = inhibition": "-8.18% [at 11.4 µM] (inactive)"},
      {"compound": "N#Cc1ccc(C2=NC(C(F)(F)F)(C(F)(F)F)c3c(n(Cc4ccco4)c(=O)[nH]c3=O)N2)cc1", "AC50": "0.398 µM (active)"},
      {"compound": "CCCCN(C(=O)Nc1ccc(OCC)cc1)C1CCN(C(C)=O)CC1", "AC50": "inactive"},
      {"compound": "CCOC(=O)c1c(NC(=O)C2C3CCC(O3)C2C(=O)O)sc(C)c1-c1ccc(C)cc1", "note": "(configuration not stated)", "AC50": "inactive"},
      {"compound": "Cc1ccc(Nc2nc(-c3sc(NC(=O)c4cccc(Cl)c4)nc3C)cs2)cc1", "AC50": "inactive"},
      {"compound": "CCOC(=O)c1cnc(-c2ccccc2)nc1Oc1ccc(Cl)cc1", "AC50": "inactive"},
      {"compound": "FC(F)(F)c1ccccc1-c1cc(NCCN2CCOCC2)ncn1", "activity, negative = inhibition": "26.8% [at 2.29 µM] (inactive)"},
      {"compound": "Cc1nn(-c2ccccc2)c(C)c1/C=N/NC(=O)c1cc(-c2ccc(Cl)s2)[nH]n1", "AC50": "7.94 µM (active)"},
      {"compound": "COC(=O)C1(Cc2ccccc2)C=C2C(=C(C)C(=O)C2C)CN1", "note": "(configuration not stated)", "AC50": "inactive"},
      {"compound": "CCOC(=O)C(=Cc1ccc(-c2ccsc2C(=O)OC)o1)C(=O)OCC", "AC50": "1.26 µM (active)"},
      {"compound": "Cc1nc(N/N=C/c2ccccc2)nc(N(C)c2ccccc2)c1[N+](=O)[O-]", "AC50": "inactive"},
      {"compound": "COC(=O)c1cc(-c2ccccc2)sc1NC(=O)CN1C(=O)c2ccccc2C1=O", "AC50": "2.82 µM (active)"},
      {"compound": "C#CCCCO/N=C1/C[C@@H](O)[C@@H](O)[C@@H]2[C@@H]3C(=O)N(C[C@@H]4CCCO4)C(=O)[C@H]3CC[C@H]12", "activity, negative = inhibition": "-17.1% [at 11.4 µM] (inactive)"},
      {"compound": "CN(C)Cc1ccccc1-c1nc(NCc2ccccc2)c2ccccc2n1", "activity, negative = inhibition": "-6.5% [at 2.29 µM] (inactive)"},
      {"compound": "COCC(=O)N1CCN(c2ccc([N+](=O)[O-])cc2)CC1", "AC50": "inactive"},
      {"compound": "N/N=C1/c2ccccc2N[C@H]1OC(=O)Nc1cccc(Cl)c1", "activity, negative = inhibition": "-11.6% [at 11.4 µM] (inactive)"},
      {"compound": "CNCC[C@H](Oc1ccccc1OC)c1ccccc1", "AC50": "inactive"},
      {"compound": "c1ccc(-c2c3ccccc3nc3[nH]c4ccccc4c23)cc1", "AC50": "10 µM (active)"},
      {"compound": "Cc1cc(C)cc(-n2nnnc2-c2cn(C)nc2C(F)(F)F)c1", "AC50": "inactive"},
      {"compound": "Cc1cc(NC(=O)c2ccco2)ccc1-n1cnnn1", "AC50": "10 µM (active)"},
      {"compound": "O=C(c1ccc(C(F)(F)F)cc1)c1c[nH]c(C(=O)NCCCn2ccnc2)c1", "AC50": "1.12 µM (active)"},
      {"compound": "Cc1ccc2nc(SCc3nc4c(cnn4-c4ccccc4)c(=O)[nH]3)[nH]c2c1", "AC50": "4.47 µM (active)"},
      {"compound": "N=C(N)SCCc1ccncc1", "activity, negative = inhibition": "6.27% [at 11.4 µM] (inactive)"},
      {"compound": "Nc1nc2c(ncn2COC(CO)CO)c(=O)[nH]1", "AC50": "inactive"},
      {"compound": "CC(C)NC[C@@H](O)COc1ccc(COCCOC(C)C)cc1", "AC50": "inactive"},
      {"compound": "N[C@@H](Cn1cc(F)c(=O)[nH]c1=O)C(=O)O", "AC50": "inactive"},
      {"compound": "FC(F)(F)c1nc2nc(Cl)c(Cl)nc2n1CCCN1CCOCC1", "AC50": "2.51 µM (active)"},
      {"compound": "COc1ccccc1N1CCN(CCN2C(=O)c3ccccc3C(C)(C)C2=O)CC1", "AC50": "inactive"},
      {"compound": "CCOC(=O)C1CCCN(C(=O)/C=C/c2cccc([N+](=O)[O-])c2)C1", "note": "(configuration not stated)", "AC50": "inactive"},
      {"compound": "COc1nc(Oc2ccc(/C=N/O)cc2)nc(N(C)C)n1", "AC50": "inactive"},
      {"compound": "NCCSS(=O)(=O)CCN", "activity, negative = inhibition": "-9.3% [at 11.4 µM] (inactive)"},
      {"compound": "CCN(CC)S(=O)(=O)c1ccc(OC)c(NC(=O)CSc2ccccc2)c1", "AC50": "2.51 µM (active)"},
      {"compound": "CN1CCCC[C@@H]1CCN1c2ccccc2Sc2ccc(S(C)=O)cc21", "note": "(some centres not stated)", "AC50": "inactive"},
      {"compound": "CCOC(=O)c1[nH]c2cc(OC)c(OC)cc2c1NC(=O)c1nonc1C", "AC50": "0.708 µM (active)"},
      {"compound": "CC1(C)CC(=O)C(CCC(=O)c2ccccc2)C(C)(C)N1", "note": "(configuration not stated)", "AC50": "inactive"},
      {"compound": "c1cncc(CNc2ccnc(-c3ccc4c(c3)OCO4)n2)c1", "activity, negative = inhibition": "-9.36% [at 2.29 µM] (inactive)"},
      {"compound": "CC[C@@H](CS(=O)(=O)O)[N+](=O)[O-]", "activity, negative = inhibition": "5.26% [at 11.4 µM] (inactive)"},
      {"compound": "Cc1nc2cnc(N3CCNCC3)nc2n(Cc2cccs2)c1=O", "AC50": "inactive"},
      {"compound": "Cc1cc(Nc2ccc(Cl)cc2)nc(N)n1", "AC50": "inactive"},
      {"compound": "C[C@H]1C[C@H]2[C@H]3CCC4=CC(=O)C=C[C@@]4(C)[C@]3(F)[C@H](O)C[C@]2(C)[C@@]1(O)C(=O)COP(=O)(O)O", "activity, negative = inhibition": "23.1% [at 11.4 µM] (inactive)"}
    ]}
  ]
}
